From PubChem BioAssay (NCATS)
Inconclusive results are not listed. Where a call stands in place of a potency, no number is given. Active and inactive are the calls of the source. The call rests on the fitted dose curve; in most records, active means well fitted curve in the direction sought with a large enough effect; inconclusive means small, poorly fitted or top-dose-only effect, or another doubt; inactive means no such curve, though single readings can be large; an effect the other way counts as inactive or inconclusive.

Experiments:
[1] = qHTS of pediatric cancer cell lines to identify multiple opportunities for drug repurposing: Primary screen for NB-EBc1 cells (AID 1347095)
Method in brief: (§1)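 Cells seeded at 500-1,000 cells/well in growth media, rested 5 hours at 37 degrees C, 5% CO2, then dosed; MIPE compounds at 11-point (from 0.78 nM) and NPC at 8-point (from 0.59 nM) final concentrations. Viability by CellTiter-Glo luminescence after 48 hours.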

[2] = qHTS of pediatric cancer cell lines to identify multiple opportunities for drug repurposing: Primary screen for U-2 OS cells (AID 1347096); further: nearly all actives have a fitted effect of over 50% in size
Method in brief: (§2)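 Cells (500-1,000/well) in growth media were settled 5 h at 37 degrees C, then given compounds for 48 h. Viability was read as CellTiter-Glo luminescence. Primary runs used MIPE at 11 points (0.78 nM-46 µM) and NPC at 8 points (0.59 nM-46 µM); follow-ups used 11 points.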

[3] = qHTS of pediatric cancer cell lines to identify multiple opportunities for drug repurposing: Primary screen for Saos-2 cells (AID 1347097); further: nearly all actives have a fitted effect of over 40% in size
Method in brief: as §1

[4] = qHTS of pediatric cancer cell lines to identify multiple opportunities for drug repurposing: Primary screen for SK-N-SH cells (AID 1347098); further: nearly all actives have a fitted effect of over 65% in size
Method in brief: (§3)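 Cells (500-1,000/well) rested 5 h, then received compounds for 48 h; metabolically active cells were measured by CellTiter-Glo luminescence. Final concentrations spanned up to 46 µM (MIPE, 11-point) or 0.59 nM-46 µM (NPC, 8-point) in primary screens, 11-point in follow-ups.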

[5] = qHTS of pediatric cancer cell lines to identify multiple opportunities for drug repurposing: Primary screen for NB1643 cells (AID 1347099); further: nearly all actives have a fitted effect of over 50% in size
Method in brief: as §1

[6] = qHTS of pediatric cancer cell lines to identify multiple opportunities for drug repurposing: Primary screen for LAN-5 cells (AID 1347100)
Method in brief: as §2

[7] = qHTS of pediatric cancer cell lines to identify multiple opportunities for drug repurposing: Primary screen for BT-12 cells (AID 1347101); further: nearly all actives have a fitted effect of over 25% in size
Method in brief: as §3

[8] = qHTS of pediatric cancer cell lines to identify multiple opportunities for drug repurposing: Primary screen for Rh18 cells (AID 1347102); further: nearly all actives have a fitted effect of over 65% in size
Method in brief: as §2

[9] = qHTS of pediatric cancer cell lines to identify multiple opportunities for drug repurposing: Primary screen for OHS-50 cells (AID 1347103); further: nearly all actives have a fitted effect of over 40% in size
Method in brief: as §3

[10] = qHTS of pediatric cancer cell lines to identify multiple opportunities for drug repurposing: Primary screen for RD cells (AID 1347104); further: nearly all actives have a fitted effect of over 55% in size
Method in brief: as §1

[11] = qHTS of pediatric cancer cell lines to identify multiple opportunities for drug repurposing: Primary screen for MG 63 (6-TG R) cells (AID 1347105); further: nearly all actives have a fitted effect of over 50% in size
Method in brief: as §1

[12] = qHTS of pediatric cancer cell lines to identify multiple opportunities for drug repurposing: Primary screen for control Hh wild type fibroblast cells (AID 1347106); further: nearly all actives have a fitted effect of over 55% in size
Method in brief: as §2

[13] = qHTS of pediatric cancer cell lines to identify multiple opportunities for drug repurposing: Primary screen for Rh30 cells (AID 1347107); further: nearly all actives have a fitted effect of over 75% in size
Method in brief: as §2

[14] = qHTS of pediatric cancer cell lines to identify multiple opportunities for drug repurposing: Primary screen for Rh41 cells (AID 1347108); further: nearly all actives have a fitted effect of over 70% in size
Method in brief: as §1

[15] = qHTS of pediatric cancer cell lines to identify multiple opportunities for drug repurposing: Primary screen for BT-37 cells (AID 1347094)
Method in brief: as §1

[16] = qHTS of pediatric cancer cell lines to identify multiple opportunities for drug repurposing: Confirmatory screen for NB1643 cells (AID 1347109); further: nearly all actives have a fitted effect of over 45% in size
Method in brief: as §2

[17] = qHTS of pediatric cancer cell lines to identify multiple opportunities for drug repurposing: Confirmatory screen for SK-N-MC cells (AID 1347111);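 further: cells exposed to compound for 48 h before the readout; nearly all actives have a fitted effect of over 70% in size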
Method in brief: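 Metabolically active cells were quantified by ATP-dependent luminescence (CellTiter-Glo, 15 min at room temperature) following 48 h treatment. Cells had been plated at 500-1,000 per well and settled for 5 h beforehand.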

[18] = qHTS of pediatric cancer cell lines to identify multiple opportunities for drug repurposing: Confirmatory screen for BT-12 cells (AID 1347112); further: nearly all actives have a fitted effect of over 55% in size
Method in brief: as §2

[19] = qHTS of pediatric cancer cell lines to identify multiple opportunities for drug repurposing: Confirmatory screen for LAN-5 cells (AID 1347113); further: nearly all actives have a fitted effect of over 65% in size
Method in brief: as §2

[20] = qHTS of pediatric cancer cell lines to identify multiple opportunities for drug repurposing: Confirmatory screen for A673 cells (AID 1347110);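 further: cells exposed to compound for 48 h before the viability read; nearly all actives have a fitted effect of over 65% in size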
Method in brief: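 A673 cells seeded at 500-1,000 cells/well, rested 5 h, then dosed; primary MIPE 11-point (0.78 nM to 46 µM), NPC (0.59 nM to 46 µM); confirmatory 11-point. CellTiter-Glo luminescence after 48 h.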
Potency means the concentration at half of the fitted maximal effect.

SMILES | Potency [1] | Potency [2] | Potency [3] | Potency [4] | Potency [5] | Potency [6] | Potency [7] | Potency [8] | Potency [9] | Potency [10] | Potency [11] | Potency [12] | Potency [13] | Potency [14] | Potency [15] | Potency [16] | Potency [17] | Potency [18] | Potency [19] | Potency [20]
O=C(c1ccc(F)cc1)N1CCC[C@H](c2nc(-c3ccc(F)cc3)no2)C1 | inactive | inactive | inactive | 13.6 µM (active) | inactive | inactive | inactive | inactive | inactive | inactive | inactive | inactive | inactive | inactive |  |  |  |  |  | 
COc1cccc2c1C(=O)c1c(O)c3c(c(O)c1C2=O)C[C@@](O)(C(C)=O)C[C@H]3O[C@H]1C[C@H](N)[C@H](O)[C@H](C)O1 |  | 0.118 µM (active) | 0.264 µM (active) | 0.121 µM (active) |  |  | 0.0769 µM (active) |  | 0.344 µM (active) | 0.0743 µM (active) | 0.372 µM (active) |  |  |  | 0.0273 µM (active) | 0.165 µM (active) | 0.165 µM (active) | 1.31 µM (active) | 0.185 µM (active) | 
COc1cc(C[C@@H](CO)[C@H](CO)Cc2ccc(O)c(OC)c2)ccc1O |  |  | 5.9 µM (active) | 1.71 µM (active) | 0.59 µM (active) | 2.35 µM (active) | 10.9 µM (active) | 4.18 µM (active) | 9.68 µM (active) | 0.526 µM (active) | 0.935 µM (active) | 0.418 µM (active) | 0.469 µM (active) | 0.935 µM (active) | 3.85 µM (active) | inactive | 8.27 µM (active) | inactive |  | 
Oc1cc2c(cc1O)C1c3ccc(O)c(O)c3OCC1(O)C2 (stereo unspecified) |  | inactive | inactive | inactive | inactive | inactive | inactive | inactive | inactive | inactive | inactive | inactive | inactive | inactive | inactive |  |  |  |  | 
Cn1cc(C[C@@H](N)C(=O)O)c2ccccc21 | inactive | inactive | inactive | inactive | inactive | inactive | inactive | inactive | inactive | inactive | inactive | inactive |  | inactive |  |  |  |  |  | 
CCOC(=O)[C@@H](N)Cc1ccc(-c2cc(O[C@H](c3ccc(Cl)cc3-n3ccc(C)n3)C(F)(F)F)nc(N)n2)cc1 |  |  | 18.7 µM (active) | inactive |  |  | 30.6 µM (active) | 23.5 µM (active) | 24.3 µM (active) |  |  | inactive |  |  | 27.3 µM (active) |  | 32.9 µM (active) |  | 23.3 µM (active) | 
Nc1ncn([C@@H]2O[C@H](CO)[C@@H](O)[C@@H]2O)c(=O)n1 | 16.6 µM (active) |  |  |  | 4.69 µM (active) | 5.26 µM (active) | 5.44 µM (active) |  | 15.3 µM (active) | 5.9 µM (active) | inactive |  |  |  | 10.9 µM (active) | 16.5 µM (active) | 16.5 µM (active) |  | 16.5 µM (active) | 5.85 µM (active)
C=Cc1c(C)c2cc3nc(cc4[nH]c(cc5nc(cc1[nH]2)C(C)=C5CCC(=O)O)c(CCC(=O)OC)c4C)[C@@]1(C)C3=CC=C(C(=O)OC)[C@H]1C(=O)OC |  | 0.372 µM (active) | 4.69 µM (active) | 0.121 µM (active) |  | 0.0526 µM (active) | 0.344 µM (active) |  |  | 0.105 µM (active) | 1.18 µM (active) |  |  | 0.0743 µM (active) | 0.0769 µM (active) | inactive |  | inactive |  | 
OCCNC1CCCc2c1[nH]c1ccc(-c3ccccc3)cc21 (stereo unspecified) |  |  | 18.7 µM (active) |  | inactive | 26.4 µM (active) | 30.6 µM (active) | 20.9 µM (active) | 24.3 µM (active) | 33.2 µM (active) | inactive | inactive |  |  | 24.3 µM (active) |  |  |  |  | 
CC(=O)NC(CS)C(=O)O (stereo unspecified) | inactive | inactive | inactive | inactive | inactive | inactive | inactive | inactive | inactive | inactive | inactive | inactive | inactive |  |  |  |  |  |  | 
C=C(C)[C@@H]1CC[C@]2(C(=O)O)CC[C@]3(C)[C@H](CC[C@@H]4[C@@]5(C)CC[C@H](O)C(C)(C)[C@@H]5CC[C@]43C)[C@@H]12 |  | inactive | 18.7 µM (active) | inactive | inactive | inactive | inactive | inactive |  | inactive | inactive | inactive |  | inactive | inactive |  |  |  |  | 
c1ccc2c(Oc3nc(Nc4ccc(N5CCOCC5)cc4)c4ncn(C5CCCCC5)c4n3)cccc2c1 |  | inactive | inactive | inactive | inactive | inactive |  |  |  | inactive | inactive | inactive | inactive | inactive | inactive |  |  |  |  | 
Cc1onc(-c2ccccc2)c1C(=O)N[C@@H]1C(=O)N2[C@@H](C(=O)O)C(C)(C)S[C@@H]12 | inactive | inactive | inactive | inactive | inactive | inactive | inactive | inactive | inactive |  | inactive | inactive | inactive |  |  |  |  |  |  | 
C[C@]12C=CC(=O)N[C@@H]1CC[C@H]1[C@H]3CC[C@@H](C(=O)Nc4cc(C(F)(F)F)ccc4C(F)(F)F)[C@@]3(C)CC[C@@H]12 |  | inactive | 16.6 µM (active) | inactive |  | inactive | inactive | inactive |  | inactive | inactive | inactive | inactive |  | inactive |  |  |  |  | 
CCOc1cc2c(c(F)c1OCC)C(=N)N(CC(=O)c1cc(N3CCOCC3)c(OC)c(C(C)(C)C)c1)C2 |  |  | 14.8 µM (active) |  | 4.69 µM (active) |  | 27.3 µM (active) |  | 21.7 µM (active) | 16.6 µM (active) | 14.8 µM (active) | inactive |  | 23.5 µM (active) | 27.3 µM (active) |  |  |  |  | 
Cc1cncc2cccc(S(=O)(=O)N3CCCN(C(=O)CN)C[C@@H]3C)c12 |  |  | 2.35 µM (active) |  | inactive | 1.48 µM (active) |  | inactive | inactive | inactive | inactive | inactive |  |  | inactive |  |  |  |  | 
CC(N[C@H]1CCCC[C@H]1NC(=O)c1ccc(Cl)cc1)c1cccc2ccccc12 (stereo partly specified) |  | inactive | 0.0662 µM (active) | 4.82 µM (active) | 0.418 µM (active) | 2.96 µM (active) | 1.37 µM (active) |  | 6.11 µM (active) | 2.64 µM (active) |  | inactive | inactive |  | 1.53 µM (active) | 20.8 µM (active) | 2.61 µM (active) |  | 14.7 µM (active) | 
Nc1nc(N)c2nc(-c3cccc(O)c3)c(-c3cccc(O)c3)nc2n1 |  | 23.5 µM (active) | 18.7 µM (active) | 19.2 µM (active) | 5.9 µM (active) | 11.8 µM (active) | 21.7 µM (active) |  | 19.3 µM (active) | 11.8 µM (active) |  |  |  |  | 21.7 µM (active) |  |  |  |  | 
Cn1cnc2c(F)c(Nc3ccc(Br)cc3F)c(C(=O)NOCCO)cc21 |  |  | inactive |  | inactive |  |  | inactive |  |  | inactive | inactive | inactive | inactive | inactive |  |  |  |  | 
N#CC(=C(O)c1ccc(Cl)cc1Cl)c1nc2cc(Cl)ccc2c(=O)[nH]1 |  | inactive |  | inactive | 20.9 µM (active) | inactive | inactive | inactive |  | inactive | inactive | inactive | inactive | inactive | inactive |  |  |  |  | 
O=C(NC1CC1)c1cccc(-c2ccc3c(NC(=O)C4CC4)n[nH]c3c2)c1 |  |  | 2.96 µM (active) | 1.71 µM (active) | 0.935 µM (active) | 2.09 µM (active) | 3.85 µM (active) | 2.96 µM (active) | 3.85 µM (active) | 0.935 µM (active) | 1.48 µM (active) |  |  | 2.96 µM (active) | 3.43 µM (active) |  | 8.27 µM (active) |  | inactive | 4.14 µM (active)
O=C(C[C@@H]1CC=CCCC(=O)O[C@H](c2ccccc2)CNC1=O)NCc1ccc(Cl)cc1 | inactive | inactive | inactive | inactive | inactive | inactive | inactive | inactive |  |  | inactive | inactive | inactive | inactive |  |  |  |  |  | 
C[C@@H](NCc1cc2ccccc2[nH]1)c1cccc2ccccc12 |  | inactive | inactive | inactive | inactive | inactive | inactive | inactive | inactive | inactive | inactive | inactive | inactive | inactive | inactive |  |  |  |  | 
